hNpr1 antagonist: human Npr1 receptor antagonism | HEK293 hNpr1 GloSensor cGMP, ANP-stimulated luminescence | Potency, µM (top dose mostly 46.3 µM), inactives show top-dose activity change, negative = inhibition, hits mostly inhibitors | 1.6% of 76,000 active; calls by dose curve; note: nearly all actives have a fitted effect of over 60% in size
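HEK293 cells stably expressing human Npr1 and cGMP GloSensor pGS-40F, loaded 2 h with 2% GloSensor reagent, given compound 30 min at room temperature. Luminescence read before and 20 min after 0.1 nM hNppA.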
3T3 cytotox: kills NIH 3T3 cells; NIH 3T3 viability, CellTiter-Glo ATP luminescence, 48-72 h; 4.3% of 94,000 active; Potency, µM (titrated, usually from 96.7 µM), without a hit: at the top dose activity change, negative = cytotoxicity, most hits filed as inhibitors; note: nearly all actives have a fitted effect of over 55% in size
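ATP-dependent luminescence (CellTiter-Glo) served as the viability signal for NIH 3T3 cells treated with compound for 48 or 72 hr at 37 °C.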
Luciferase inh: blocks purified firefly luciferase enzyme activity. P08659. purified P. pyralis luciferase, luminescence, biochemical. Potency, µM (titrated, usually from 115 µM), actives largely listed as inhibitors. 2.5% of 76,000 active; note: nearly all actives have a fitted effect of over 65% in size
Target sequence (P08659 whole entry, looked up): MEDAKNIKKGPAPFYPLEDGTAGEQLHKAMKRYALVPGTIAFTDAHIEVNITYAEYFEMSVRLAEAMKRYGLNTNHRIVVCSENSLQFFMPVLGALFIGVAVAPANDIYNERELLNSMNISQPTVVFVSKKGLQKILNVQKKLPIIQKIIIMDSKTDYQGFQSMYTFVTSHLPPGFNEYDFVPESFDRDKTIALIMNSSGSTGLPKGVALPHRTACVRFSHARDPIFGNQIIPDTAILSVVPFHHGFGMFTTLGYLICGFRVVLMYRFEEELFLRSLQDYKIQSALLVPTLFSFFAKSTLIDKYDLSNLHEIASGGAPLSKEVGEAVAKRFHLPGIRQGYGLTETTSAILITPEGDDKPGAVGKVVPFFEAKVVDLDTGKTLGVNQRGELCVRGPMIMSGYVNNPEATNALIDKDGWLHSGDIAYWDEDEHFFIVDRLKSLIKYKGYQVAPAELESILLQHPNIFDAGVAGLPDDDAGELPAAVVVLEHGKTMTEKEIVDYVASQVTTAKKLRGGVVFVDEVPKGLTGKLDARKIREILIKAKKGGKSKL
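Inhibitors were tested against purified firefly luciferase in a biochemical, low-substrate format (both substrates at 10uM) and luminescence measured with a CCD imager.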
HEK293 tox: kills HEK 293 cells; HEK 293 viability, ATP luminescence (CellTiter-Glo), 48-72 h; Potency, µM (series often up to 115 µM), for the others: top-dose activity change, negative = cytotoxicity, hits mostly inhibitors; 6.6% of 94,000 active; note: nearly all actives have a fitted effect of over 60% in size
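250 HEK 293 cells/well; compound by pintool; incubated 48 or 72 hr at 37 degree Celsius; CellTiter-Glo added, 10 min RT, luminescence imaged.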
* marks the source's active call; other numbers are inactive results; i = inactive; ? = inconclusive; . = no result shown; ! = not active in a repeat; [ ] = remark or other dose. Most compounds without a hit are left out; they make up all but 11% or so of the library. Unless noted, calls come from the whole dose curve; as a rule, active = well fitted curve in the direction sought with a large enough effect; inconclusive = small, poorly fitted or top-dose-only effect, or another doubt; inactive = no such curve, though single readings can be large; an effect the other way counts as inactive or inconclusive. % is set by controls: 0 for no effect and ±100 for the full control effect; potency is the fitted concentration of half-maximal effect.

SMILES	hNpr1 antagonist	3T3 cytotox	Luciferase inh	HEK293 tox
CN1c2cc(C(=O)NCc3cccs3)ccc2C(=O)N2CCCCC21 (stereo unspecified)	-1.6%	-20.8%	25.1µM*	?
Cc1cnc(C(=O)N[C@@H]2CCC[C@@H]2C(=O)NCc2ccccc2F)cn1	4.2%	1.1%	i	3.7%
COc1ccc(C(=O)N2CCC(=O)N(CCC#N)C[C@H]3COc4ccc(C)cc4[C@H]32)cc1	.	-20.7%	.	?
Cc1cnc(N2CC3CCC(C2)N3CC(F)(F)F)s1	.	-13.1%	.	-17.5%
O=C(Nc1cccc(C(F)(F)F)c1)c1nc2c(o1)CCN(Cc1cccc(F)c1)CC2	?	?	?	50.1µM*
Cc1nn(-c2ccccc2)c2c1C(C(C)C)N(C1CN(C(=O)N(C)C)C1)C2=O (stereo unspecified)	.	-25.9%	.	?
Cc1ccc(-c2nnc([C@H]3CCN(c4ncccn4)C3)o2)cc1	-1.8%[70.6 µM]	-13.8%[174 µM]	i	?
CC1=C[C@@H](CN2CCC(O)CC2)[C@H](C(C)C)C[C@H]1Cc1nnc(-c2ccc([N+](=O)[O-])cc2)o1	-2.0%	?	i	?
CCCn1cc(-c2ccncc2)cc1C(=O)NCc1cccc(F)c1	1.2%	?	i	?
COc1ccc(OCC2(C)COc3ccc(C(=O)Nc4ccn(C)n4)cc3N2)cc1 (stereo unspecified)	17.8µM*	?	?	?
CCNc1ncnc2sc3c(c12)CCN(Cc1ccc[nH]1)C3	-9.0%	39.8µM*	i	?
Cc1[nH]cnc1CN1CCNc2cc(-c3ccccc3)ncc2C1	-4.8%[70.6 µM]	?	?	?
CCc1nc(-c2ccc(OC3CCN(CCc4ccccc4)C3)cc2)no1 (stereo unspecified)	-11.5%	?	?	?
CC#CCn1cc2c3c(cccc31)[C@H](CC(C)C)N[C@H](C(=O)NCCN1CCOCC1)C2	-10.5%[70.6 µM]	100µM*	i	?
O=C1c2c(nc(COc3ccc(F)cc3F)n2Cc2ccccc2)NCCN1CCOc1ccccc1	?	?	i	44.7µM*
Cc1noc2c(-c3cccnc3NC3CCN(C)CC3)cc(-c3ccc(Cl)cc3)nc12	-1.8%[70.6 µM]	22.4µM*	i	89.1µM*
O=C(NCc1ccccc1)c1noc(-c2ccc3c(c2)OCO3)n1	-1.3%	?	39.8µM*	?
N#Cc1cccc(NC(=O)O[C@@H]2CO[C@H]3[C@@H]2OC[C@@H]3Nc2nccc(-c3ccc4c(c3)OCO4)n2)c1	-30.3%	?	i	28.2µM*
Cn1c2c(c3cc(F)ccc31)CN(C(=O)Nc1cccc(Cl)c1)CC2	?	20µM*	?	?
CC1(c2noc(-c3ccccn3)n2)CCN(C(=O)CCC(=O)N2CC(=O)Nc3ccccc32)CC1	0.8%	3.1%	i	11.2%
O=c1c2c(n(CCOc3ccccc3)n1-c1ccccc1)CN(Cc1nccs1)CC2	1.9%[70.6 µM]	-18.7%[138 µM]	i	?
CC(C)CNc1ccc2c(n1)C(C)(C(=O)Nc1cccnc1)CN(Cc1ccccc1)C2 (stereo unspecified)	-17.3%[70.6 µM]	28.2µM*	i	50.1µM*
CC(C)c1ccc(CNC(=O)c2cc3n(n2)CC(c2ccc4c(c2)OCO4)OC3)cc1 (stereo unspecified)	-18.7%	?	i	39.8µM*
O=C1CC2(CCN(C(=O)C3CCCN3C(=O)c3ccccc3F)CC2)Oc2ccccc2N1 (stereo unspecified)	.	-16.2%	.	-7.2%
COc1ccc(OCC(O)CN2CCC(=O)N(CC(C)(C)C)Cc3cc4c(cc32)OCO4)cc1 (stereo unspecified)	.	?	.	50.1µM*
SMILES	hNpr1 antagonist	3T3 cytotox	Luciferase inh	HEK293 tox
CC(=O)N1CC(N2C(=O)c3c(c(C)nn3-c3ccccc3)C2C2CC2)C1 (stereo unspecified)	.	?	.	3.7%[172 µM]
O=C(NC1CCCCCCC1)C1CCN(C(=O)c2ncn3c2COC(c2ccccc2)C3)CC1 (stereo unspecified)	-21.8%	0.6%	17.8µM*	5.9%
CS(=O)(=O)N[C@H]1CO[C@H]2[C@@H]1OC[C@@H]2Nc1nccc(-c2cccc(F)c2)n1	0.5%[70.6 µM]	-41.9%[174 µM]	i	-20.8%[172 µM]
COc1cc(C)c(-c2nc(CN3CCCC(CN)C3)c(C)o2)cc1C (stereo unspecified)	-2.0%	25.1µM*	i	31.6µM*
COc1ccc(C(=O)N2CCc3nc(-c4ccccc4)nc(-c4ccc(OC)cc4)c3C2)cc1	2.4%	-31.7%	i	?
Cc1noc2c(NC3CCC(O)CC3)cc(-c3ccc(F)cc3)nc12 (stereo unspecified)	3.5%[70.6 µM]	22.4µM*	i	?
COc1ccccc1CN1CCCC(c2nn(-c3ccc(Cl)cc3)c(=O)[nH]2)C1 (stereo unspecified)	21.2%	?	i	?
Cn1ncc2c(C(=O)Nc3ccc(F)cc3)cc(-c3cccc(C(F)(F)F)c3)nc21	.	?	.	-9.9%
O=C(Nc1ccc(F)cc1)C1CCN(C(=O)c2ncn3c2COC(c2ccc(F)cc2)C3)CC1 (stereo unspecified)	-13.1%	-17.2%	31.6µM*	-0.3%
O=C1CCN(C(=O)c2ccsc2)CCCC(c2nc(-c3cnccn3)no2)CCN1 (stereo unspecified)	3.5%	i	i	-0.1%
COc1ccc(-c2cc(N3CCCC(NC(=O)c4ccc(C)cc4C)C3)n[nH]2)cc1 (stereo unspecified)	-15.9%	-17.6%	15.8µM*	?
c1c(CC2CCCCC2)nnn1[C@H]1CO[C@H]2[C@@H]1OC[C@@H]2NCC1CCCCC1	-21.2%[70.6 µM]	?	i	?
Cc1nn(-c2ccccc2[N+](=O)[O-])c(C)c1[C@@H]1C=C[C@@H](NC(=O)Nc2cccc(C#N)c2)C1	?	?	?	39.8µM*
COc1ccc(-c2cc(N3CCC(NC(=O)c4ccccc4Br)C3)n[nH]2)cc1 (stereo unspecified)	-8.9%	?	i	?
O=C(C1CCCN([S+](=O)([O-])c2cccs2)C1)N1CCC(c2nc3ncccc3[nH]2)C1 (stereo unspecified)	.	-1.8%	.	i
C#CCNC(=O)c1nc(-c2ccsc2)c2cnccn12	0.0%[70.6 µM]	-20.7%[138 µM]	i	100µM*
CN(C)C[C@@H]1CN(C)C[C@H]1NS(=O)(=O)c1cc(F)cc(F)c1	-3.6%	-10.5%	i	-17.5%
CC(=O)c1ccc(NC(=O)Cn2c(-c3ccc(Cl)cc3)nc(C)cc2=O)cc1	-17.0%	?	i	44.7µM*
COc1ccc(C(=O)N2CCN(C(=O)c3nc4cccnc4n(Cc4ccccc4OC)c3=O)CC2)cc1	.	-19.9%	.	-29.3%
Cc1ccc([S+](=O)([O-])NC2CCCN(c3ccc4nnc(-c5ccccc5)n4n3)C2)cc1 (stereo unspecified)	.	?	.	25.1µM*
COc1cccc(-c2cn3cc(C(=O)N4CCCCC4)nc3s2)c1	.	39.8µM*	.	?
C#CCNC[C@@H]1C=C(C)[C@H](Cc2nnc(-c3ccccc3F)o2)C[C@H]1C(C)C	-1.9%[70.6 µM]	?	i	70.8µM*
O=[S+]([O-])(NC1CCN(Cc2cccc(-c3cccs3)c2)CC1)c1cccc(C(F)(F)F)c1	.	8.91µM*	.	?
COc1ccc(-c2ccc3ncc(Nc4ccncc4)n3n2)cn1	-2.9%[70.6 µM]	?	i	100µM*
CCc1cccc2c(C(CC(=O)NCc3ccco3)c3cccc([N+](=O)[O-])c3)c[nH]c12 (stereo unspecified)	-5.2%	31.6µM*	i	44.7µM*
CCCN1CCC2(CCN(C(=O)c3cccc(Cl)c3)CC2)Oc2ccccc21	11.2%	?	i	?

Assay outcomes from PubChem.
